Assay results taken from PubChem BioAssay (Tox21).
Values without a mark were called inactive. Results filed as inconclusive are left out. Entries that show only a call come without a potency. Calls of active or inactive are those of the source. Unless noted, calls come from the whole dose curve; as a rule, active = well fitted curve in the direction sought with a large enough effect in the repeat runs; inconclusive = weak or mixed curves; inactive = no such curve, though single readings can be large; an effect the other way counts as inactive or inconclusive.

Experiments:
[1] = qHTS RealTime-Glo MT Cell Viability Assay in HEK293 cells - 0 hour (AID 1224880); note: top concentration of the series differs between compounds; nearly all actives have a fitted effect of over 45% in size
How it was run: (§1)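 Luminescence readout at each listed time point; HEK293, 600 cells/well, RealTime-Glo MT reagent added with cells; compounds pinned (23 nL in DMSO) after 5 h at 37 C; continuous culture at 37 C.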

[2] = A CellTox Green Cytotoxicity Assay to monitor cytotoxicity in HEK293 cells - 32 hour (AID 1224881); note: nearly all actives have a fitted effect of over 40% in size
How it was run: (§2)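 Read-out: fluorescence of a cell-impermeant cyanine dye staining DNA of dead cells, proportional to cytotoxicity. HEK293, 600 cells/well with reagent, compound (23 nL DMSO) added after 5 h; reads at 0, 8, 16, 24, 32, 40 h.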

[3] = A CellTox Green Cytotoxicity Assay to monitor cytotoxicity in HepG2 cells - 0 hour (AID 1224882); note: nearly all actives have a fitted effect of over 35% in size
How it was run: (§3)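 HepG2, 600 cells/well premixed w/ CellTox Green; 5 h settle, 37 C/5% CO2; pintool cpd add (DMSO); 37 C, 40 h; fluorescence read at 0, 8, 16, 24, 32, 40 h.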

[4] = A CellTox Green Cytotoxicity Assay to monitor cytotoxicity in HepG2 cells - 32 hour (AID 1224883); note: nearly all actives have a fitted effect of over 50% in size
How it was run: as §3

[5] = A CellTox Green Cytotoxicity Assay to monitor cytotoxicity in HEK293 cells - 8 hour (AID 1224884); note: nearly all actives have a fitted effect of over 35% in size
How it was run: as §2

[6] = qHTS RealTime-Glo MT Cell Viability Assay in HepG2 cells - 16 hour (AID 1224885); note: nearly all actives have a fitted effect of over 50% in size
How it was run: (§4)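 Tox21 10K library screened in qHTS format on HepG2 cells carrying RealTime-Glo reagents. Compounds were added after a 5 h preincubation, and the luminescent signal from continuous culture was measured repeatedly during 40 h treatment.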

[7] = qHTS RealTime-Glo MT Cell Viability Assay in HEK293 cells - 24 hour (AID 1224886); note: top concentration of the series differs between compounds; nearly all actives have a fitted effect of over 50% in size
How it was run: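 Luminescence generated by NanoLuc from substrate produced by living HEK293 cells served as the viability signal. Each value reflects the reading at its stated time point during continuous 40 h compound exposure at 37 C.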

[8] = qHTS RealTime-Glo MT Cell Viability Assay in HEK293 cells - 8 hour (AID 1224887); note: top concentration of the series differs between compounds; nearly all actives have a fitted effect of over 50% in size
How it was run: as §1

[9] = A CellTox Green Cytotoxicity Assay to monitor cytotoxicity in HEK293 cells - 16 hour (AID 1224888); note: nearly all actives have a fitted effect of over 35% in size
How it was run: as §2

[10] = qHTS RealTime-Glo MT Cell Viability Assay in HepG2 cells - 0 hour (AID 1224889); note: nearly all actives have a fitted effect of over 50% in size
How it was run: as §4

[11] = A CellTox Green Cytotoxicity Assay to monitor cytotoxicity in HepG2 cells - 8 hour (AID 1224890); note: nearly all actives have a fitted effect of over 45% in size
How it was run: as §3

[12] = qHTS assay to identify small molecule antagonists of the estrogen receptor alpha (ER-alpha) signaling pathway using the BG1 cell line in the presence of 0.1 nM 17-beta-estradiol - cell viability counter screen (AID 1259241); note: nearly all actives have a fitted effect of over 40% in size
How it was run: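 VM7Luc4E2 cells (endogenous full-length ER-alpha, 4xERE-luciferase), cultured 5 days in charcoal-stripped serum, exposed to compounds with 0.1 nM 17beta-estradiol (final) for 22 hr at 37C. Viability read in same wells as live-cell protease fluorescence after 30 min.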

[13] = qHTS assay to identify small molecule antagonists of the androgen receptor (AR) signaling pathway using the MDA cell line in the presence of 0.5 nM R1881 - cell viability counter screen (AID 1259242); note: nearly all actives have a fitted effect of over 45% in size
How it was run: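 Live-cell protease fluorescence, CellTiter-Fluor, 30 min at 37C. Cells: MDA-kb2, 3,000/well, preincubated 5 hr. Compounds plus 0.5 nM R1881 final, 16 hr, 37C, 0% CO2.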

[14] = molecular target: Estrogen receptor (Homo sapiens) (UniProt P03372); assay: qHTS assay to identify small molecule antagonists of the estrogen receptor alpha (ER-alpha) signaling pathway using the BG1 cell line in the presence of 0.1 nM 17-beta-estradiol (AID 1259244); note: nearly all actives have a fitted effect of over 50% in size
How it was run: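 Luminescence after ONE-Glo (30 min, room temperature) measured ERE-luciferase activity in VM7Luc4E2 cells treated 22 h with compound and 0.1 nM final 17beta-estradiol as stimulator.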

[15] = qHTS assay to identify small molecule phospholipidosis (PLD) inducers (AID 1259344; active = well fitted curve in the direction sought with a large enough effect; an effect the other way counts as inactive or inconclusive)
How it was run: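 Accumulated phospholipid, stained red by LipidTOX during 24 h compound treatment of HepG2 cells at 37 C, is quantified from images as pit number and intensity, normalised per cell using Hoechst-stained nuclei.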

[16] = qHTS assay to identify small molecule HDAC inhibitors (AID 1259364);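 note: wild-type HCT-116 cells with endogenous class I/II HDAC activity; top concentration of the series differs between compounds; nearly all actives have a fitted effect of over 45% in size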
How it was run: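 HCT-116 (wild type), 1,500 cells/well, overnight; compound 2 hr 37C 5% CO2; HDAC-Glo I/II reagent 30 min RT; luminescence readout.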

[17] = qHTS assay to identify small molecule HDAC inhibitors - cell viability counter screen (AID 1259365)
How it was run: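 Wild-type HCT-116 cells, 1,500/well, cultured overnight, then compound-treated 2 h at 37 C. Viability measured as ATP luminescence with CellTiter-Glo after 30 min at room temperature.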

[18] = qHTS assay to identify small molecule agonists of the sonic hedgehog signaling (Shh) pathway - cell viability counter screen (AID 1259366); note: nearly all actives have a fitted effect of over 50% in size
How it was run: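 NIH/3T3-derived Gli1-Luc reporter cells, 2,000 per well, received compound after 4 h and were treated about 23 h at 37C. Viability measured in the same wells by CellTiter-Fluor fluorescence after 1 h.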

[19] = qHTS assay to identify small molecule antagonists of the sonic hedgehog signaling (Shh) pathway - cell viability counter screen (AID 1259367); note: nearly all actives have a fitted effect of over 55% in size
How it was run: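 CellTiter-Fluor signal in conditioned medium-stimulated 3T3 Gli1-Luc cells, 23 hr compound exposure, 37C.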

[20] = molecular target: Androgen receptor (Homo sapiens) (UniProt P10275); assay: qHTS assay to identify small molecule antagonists of the androgen receptor (AR) signaling pathway using the MDA cell line in the presence of 0.5 nM R1881 (AID 1259243); note: nearly all actives have a fitted effect of over 50% in size; note: potency is the fitted concentration of half-maximal effect
How it was run: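 MDA-kb2, MMTV-luc (AR/GR elements); 3,000 cells/well; cpd + 0.5 nM R1881 final; 16 hr 37C, 0% CO2; ONE-Glo 30 min RT; luminescence.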

Chain of Estrogen receptor (Homo sapiens) (P03372 whole entry, looked up): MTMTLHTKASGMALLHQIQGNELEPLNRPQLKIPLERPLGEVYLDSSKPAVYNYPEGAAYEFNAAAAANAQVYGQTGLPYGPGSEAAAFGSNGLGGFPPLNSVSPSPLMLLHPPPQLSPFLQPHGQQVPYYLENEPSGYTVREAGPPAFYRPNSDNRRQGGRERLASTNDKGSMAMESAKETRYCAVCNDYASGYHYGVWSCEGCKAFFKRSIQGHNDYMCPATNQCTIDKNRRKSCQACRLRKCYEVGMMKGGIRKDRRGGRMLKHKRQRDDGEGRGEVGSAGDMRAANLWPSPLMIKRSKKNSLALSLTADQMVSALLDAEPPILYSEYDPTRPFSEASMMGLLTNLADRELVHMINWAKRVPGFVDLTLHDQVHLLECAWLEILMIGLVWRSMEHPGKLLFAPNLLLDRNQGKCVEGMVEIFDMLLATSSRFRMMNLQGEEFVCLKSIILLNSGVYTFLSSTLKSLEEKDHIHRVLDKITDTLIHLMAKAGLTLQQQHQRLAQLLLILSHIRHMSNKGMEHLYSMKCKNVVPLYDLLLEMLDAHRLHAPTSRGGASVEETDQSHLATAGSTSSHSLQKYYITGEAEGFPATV
Chain of Androgen receptor (Homo sapiens) (P10275 whole entry, looked up): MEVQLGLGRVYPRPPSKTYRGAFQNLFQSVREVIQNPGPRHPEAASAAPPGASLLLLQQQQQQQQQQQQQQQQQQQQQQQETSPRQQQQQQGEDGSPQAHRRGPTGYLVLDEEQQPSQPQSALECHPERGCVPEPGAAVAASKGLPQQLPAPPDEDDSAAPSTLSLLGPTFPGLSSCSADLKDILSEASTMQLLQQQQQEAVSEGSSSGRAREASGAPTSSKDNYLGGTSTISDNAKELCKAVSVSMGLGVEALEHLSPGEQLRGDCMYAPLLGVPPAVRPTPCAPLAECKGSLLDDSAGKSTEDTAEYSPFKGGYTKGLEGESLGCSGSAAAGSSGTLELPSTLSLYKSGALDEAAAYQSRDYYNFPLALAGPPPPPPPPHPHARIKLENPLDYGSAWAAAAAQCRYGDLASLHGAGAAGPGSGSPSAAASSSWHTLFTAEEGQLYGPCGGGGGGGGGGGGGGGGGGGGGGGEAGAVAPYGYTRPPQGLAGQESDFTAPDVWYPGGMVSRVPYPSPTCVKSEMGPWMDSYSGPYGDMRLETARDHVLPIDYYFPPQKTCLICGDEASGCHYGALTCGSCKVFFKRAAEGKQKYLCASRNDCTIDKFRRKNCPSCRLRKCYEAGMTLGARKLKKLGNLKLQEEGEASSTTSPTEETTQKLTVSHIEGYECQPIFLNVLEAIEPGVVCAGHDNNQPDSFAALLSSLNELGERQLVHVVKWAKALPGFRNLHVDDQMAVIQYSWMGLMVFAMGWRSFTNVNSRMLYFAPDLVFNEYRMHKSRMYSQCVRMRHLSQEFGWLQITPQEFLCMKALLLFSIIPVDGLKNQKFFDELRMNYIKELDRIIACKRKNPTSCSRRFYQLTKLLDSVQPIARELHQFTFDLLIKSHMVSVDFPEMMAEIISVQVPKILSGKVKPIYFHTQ

SMILES | outcome [1] | Potency [2] | Potency [3] | Potency [4] | Potency [5] | outcome [6] | Potency [7] | Potency [8] | Potency [9] | Potency [10] | Potency [11] | Potency [12] | outcome [13] | Potency [14] | outcome [15] | Potency [16] | outcome [17] | Potency [18] | Potency [19] | Potency [20]
CCC(=O)Nc1ccc(O)cc1 | inactive | inactive | inactive | inactive | inactive | inactive | inactive | inactive | inactive | inactive | inactive | inactive | inactive | inactive | inactive | inactive | inactive | inactive | inactive | –
CO[Si](C)(C)OC | inactive | inactive | inactive | inactive | inactive | inactive | inactive | inactive | inactive | inactive | inactive | inactive | inactive | inactive | – | inactive | inactive | inactive | inactive | –
CS(=O)(=O)c1ccc([C@@H](O)[C@@H](CF)NC(=O)C(Cl)Cl)cc1 | inactive | inactive | inactive | inactive | inactive | inactive | inactive | inactive | inactive | inactive | inactive | inactive | inactive | inactive | inactive | inactive | inactive | inactive | inactive | –
CC(=O)O[C@H]1CC[C@@]2(C)C(=CC[C@@H]3[C@@H]2CC[C@]2(C)C(C(C)=O)=CC[C@@H]32)C1 | inactive | inactive | inactive | inactive | inactive | inactive | inactive | inactive | inactive | inactive | inactive | inactive | inactive | inactive | – | inactive | inactive | – | inactive | 11.9 µM (active)
C=C(C)C(=O)OCCOP(=O)(O)O | inactive | inactive | inactive | inactive | inactive | inactive | inactive | inactive | inactive | inactive | inactive | inactive | inactive | inactive | – | inactive | inactive | inactive | inactive | –
N#CSCC(=O)O | inactive | inactive | inactive | inactive | inactive | inactive | inactive | inactive | inactive | inactive | inactive | inactive | inactive | inactive | – | inactive | inactive | inactive | inactive | inactive
CCCCN1C[C@H](O)[C@@H](O)[C@H](O)[C@H]1CO | inactive | inactive | inactive | inactive | inactive | inactive | inactive | inactive | inactive | inactive | inactive | inactive | inactive | inactive | inactive | – | inactive | inactive | inactive | –
Oc1ccccc1F | inactive | inactive | inactive | inactive | inactive | inactive | inactive | inactive | inactive | inactive | inactive | inactive | inactive | inactive | – | inactive | inactive | inactive | inactive | –
CO[C@@]1(NC(=O)CSCC#N)C(=O)N2C(C(=O)O)=C(CSc3nnnn3C)CS[C@@H]21 | inactive | inactive | inactive | inactive | inactive | inactive | inactive | inactive | inactive | inactive | inactive | inactive | inactive | inactive | inactive | inactive | inactive | inactive | inactive | –
CCc1cc(Cl)c(OC)c(C(=O)NC[C@@H]2CCCN2CC)c1O | inactive | inactive | inactive | inactive | inactive | inactive | inactive | inactive | inactive | inactive | inactive | inactive | inactive | inactive | – | – | inactive | inactive | inactive | –
C[C@]12C(=O)OC(=O)[C@H]1[C@H]1C=C[C@@H]2C1 | inactive | inactive | inactive | inactive | inactive | inactive | inactive | inactive | inactive | inactive | inactive | inactive | inactive | inactive | – | inactive | inactive | – | – | –
CCOc1ccc(NC(N)=O)cc1 | inactive | inactive | inactive | inactive | inactive | inactive | inactive | inactive | inactive | inactive | inactive | inactive | inactive | inactive | – | inactive | inactive | inactive | inactive | –
CC(C)c1ccccc1 | inactive | inactive | inactive | inactive | inactive | inactive | inactive | inactive | inactive | inactive | inactive | inactive | inactive | inactive | – | inactive | inactive | inactive | inactive | inactive
O=C(CC(=O)C(F)(F)F)c1ccccc1 | inactive | inactive | inactive | inactive | inactive | inactive | inactive | inactive | inactive | inactive | inactive | inactive | inactive | inactive | – | inactive | inactive | inactive | inactive | –
OCCN(CCO)c1ccccc1 | inactive | inactive | inactive | inactive | inactive | inactive | inactive | inactive | inactive | inactive | inactive | inactive | inactive | inactive | – | inactive | inactive | inactive | inactive | inactive
